Source: PubChem
A selection: hits, their analogues and other compounds. The true share with any hit is near 11%.
Pf growth 96h = P. falciparum growth inhibition at 96 hours | P. falciparum luciferase reporter growth, 96 h | Potency, µM (highest dose often 28.7 µM), actives largely listed as inhibitors | 6.9% of 320,000 active
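Erythrocytes infected with luciferase-expressing P. falciparum were dispensed at 2% hematocrit and 0.05% parasitemia (final), then incubated with compounds 96 hours at 37 C in 5% CO2. Luminescence after detection reagent addition reported growth.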
Pf growth 48h = P. falciparum growth inhibition at 48 hours (one generation). P. falciparum luciferase growth in erythrocytes, 48 h. Potency, µM (top dose mostly 28.7 µM), usual class: inhibitors. 5.9% of 310,000 active
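Growth was read as firefly luciferase luminescence after a 48 h, 37 C, 5% CO2 exposure of compounds to reporter-bearing P. falciparum cultures (0.1% parasitemia, 2% hematocrit final) in Albumax-supplemented RPMI 1640.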
HCV inhibitor = blocks hepatitis C virus; Huh7.5.1 HCVcc-Cre infection, luciferase reporter, 44 h; Potency, µM (highest dose often 41.8 µM), usual class: inhibitors; 3.4% of 340,000 active; AID 651820
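Reporter virus HCVcc-Cre (~0.5 moi) infects cells exposed to compound; seeding density 1,000 cells/well with 4 h settling beforehand. Luminescence, 15 sec read, taken 44 h post-infection following a 15 min RT substrate incubation.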
AmpC inh no detg = inhibitors of E. coli AmpC beta-lactamase without detergent | P00811 | AmpC nitrocefin hydrolysis, absorbance 480 nm, 0.0001% Triton | Potency, µM (highest dose often 57.1 µM), hits mostly inhibitors | 0.52% of 330,000 active | AID 485341; further: nearly all actives have a fitted effect of over 20% in size
Target sequence (P00811 whole entry, looked up): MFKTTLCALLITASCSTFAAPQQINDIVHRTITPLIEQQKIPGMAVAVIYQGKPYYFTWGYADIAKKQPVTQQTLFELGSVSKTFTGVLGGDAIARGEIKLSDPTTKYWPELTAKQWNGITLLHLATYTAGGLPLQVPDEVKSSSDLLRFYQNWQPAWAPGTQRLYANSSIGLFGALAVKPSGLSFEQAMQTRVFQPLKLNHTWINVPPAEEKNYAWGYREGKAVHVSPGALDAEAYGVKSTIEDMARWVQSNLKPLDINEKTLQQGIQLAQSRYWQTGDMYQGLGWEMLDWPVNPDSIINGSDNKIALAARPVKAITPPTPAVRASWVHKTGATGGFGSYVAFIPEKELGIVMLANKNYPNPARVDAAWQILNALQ
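AmpC (5.3 nM in the dispensed reagent) in 20 mM phosphate pH 7.0 with 0.01% (detergent screen) or 0.0001% Triton X-100 was preincubated with compounds for 15 min at room temperature. Nitrocefin was then added from an 800 uM solution, and hydrolysis was followed at 480 nm.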
AMA1 RON2 block = inhibitors of Plasmodium falciparum AMA1-RON2 interaction; 0.2% of 360,000 active; AlphaScreen AMA1-biotinylated RON2 peptide binding; Potency, µM (top dose mostly 58.2 µM), usual class: inhibitors; further: nearly all actives have a fitted effect of over 45% in size
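AMA1 (3D7) with his tag at 25 nM final met compounds first, then biotinylated RON2 peptide at 25 nM; detection used donor plus acceptor beads, 10 µg/mL apiece, read by AlphaScreen after 30 min at room temperature.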
AmpC detergent = blocks E. coli AmpC beta-lactamase in detergent assay. Potency, µM (top dose mostly 114 µM), most hits filed as inhibitors. AmpC hydrolysis of nitrocefin, absorbance 480 nm, 0.01% Triton. P00811. 0.041% of 370,000 active. AID 485294; further: nearly all actives have a fitted effect of over 25% in size
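20 mM phosphate pH 7.0 + 0.01% (detergent screen) or 0.0001% Triton X-100; 5.3 nM AmpC reagent; cpd preinc 15 min RT; nitrocefin (800 uM stock) to start; A480 q20 s × 4 min; Activity was normalised to no-enzyme and no-compound control wells.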
A number is an active result; n = inactive; u = inconclusive; x = not tested or not shown; ! = not confirmed by another sample; [ ] = another dose, or the depositor's remark. The call rests on the fitted dose curve; in most records, active means well fitted curve in the direction sought with a large enough effect; inconclusive means small, poorly fitted or top-dose-only effect, or another doubt; inactive means no such curve, though single readings can be large; an effect the other way counts as inactive or inconclusive.

SMILES	Pf growth 96h	Pf growth 48h	HCV inhibitor	AmpC inh no detg	AMA1 RON2 block	AmpC detergent
CC1(C)CC2CC(C)(CN2S(=O)(=O)c2ccc(C(=O)Nc3ccc(S(=O)(=O)N4CCOCC4)cc3)cc2)C1 (stereo unspecified)	u	10.4µM	u	n	n	u
Cc1cc(NC(=O)CSc2nnc(-c3ccccc3)o2)no1	12µM	u	n	n	n	n
Cc1cccc(CN2C(=O)/C(=C\c3ccc(C(=O)NCCCN4CCN(C)CC4)cc3)Oc3ccccc32)c1	n	u	x	n	x	n
Cc1cc(=O)[nH]c2nnc(SCC(=O)Nc3ccc(OC(F)(F)F)cc3)n12	x	x	x	x	x	n
O=C(CSc1nnc(COc2cccc3cccnc23)o1)c1ccc(F)cc1	n	u	10µM	n	n	u
Cc1ccc(N=C(NO)c2nonc2N)c(C)c1	n	n	n	n	n	n
COc1cccc(NC(=O)C(=O)NCC2CCCN2S(=O)(=O)c2ccccc2)c1 (stereo unspecified)	n	n	11.2µM	n	n	n
O=C(OCc1ccccc1)c1ccccc1	n	n	n	x	n	x
COc1ccc(N(CC(=O)N2c3ccccc3CC2C)S(=O)(=O)c2c(C)noc2C)cc1 (stereo unspecified)	n	11.7µM	n	n	n	n
CCS(=O)(=O)N1CCCC(C(=O)NCc2ccc3c(c2)OCO3)C1 (stereo unspecified)	n	n	n	n	n	n
Cc1cccc(C)c1Nc1c(-c2ccccc2Cl)nc2cnccn12	x	x	x	x	x	n
COc1cccc(C(=O)CSc2nc3cccnc3n2C)c1	n	n	u	n	n	n
COc1ccc2c(c1)c(N1CCCC1=O)c(C(=O)Nc1ccc(Cl)cc1C)n2C	x	x	x	x	x	n
CC(=O)/C=C/c1ccccc1Oc1c(F)c(F)nc(F)c1F	9.3µM	u	n	n	n	n
Cc1nc(N/N=C/c2ccc(O)cc2)c2cnn(-c3ccccc3)c2n1	u	n	u	16µM	n	n
CCOC(=O)c1c(NC(=O)CSc2nnnn2C)sc(C)c1-c1ccc(C)cc1	2.3µM	8.3µM	u	n	n	u
CN(C)[C@@H]1C(=O)C(C(N)=O)=C(O)[C@@]2(O)C(=O)C3=C(O)c4c(O)cccc4[C@@](C)(O)C3[C@H](O)C12 (stereo partly specified)	11.7µM!	14.7µM!	n	n	1.41µM!	u
COc1ccc(C(=O)Cn2nnc(-c3ccccc3NC(=O)c3ccco3)n2)cc1	n	8.3µM	u	n	n	u
CC(C)CC1N=C2c3ccccc3N=C(SCC(=O)NCCc3ccc(Cl)cc3)N2C1=O (stereo unspecified)	x	x	x	x	x	n
CCc1cc2c(cc3c(=O)n(CC(=O)N4CCCCC4)ncn32)s1	x	x	x	x	x	n
Cc1ccc(Cc2nc3ccccc3nc2SCC(=O)NCc2ccccc2Cl)cc1	x	x	x	x	x	n
CCOc1ccc(S(=O)(=O)N(C)c2ccc(OCC(=O)NCC3CCCCC3)cc2)cc1	x	x	u	n	n	x
CCCCOc1ccc(C(=O)NCC(c2ccc(Cl)cc2)N2CCOCC2)cc1 (stereo unspecified)	x	x	x	x	x	n
CCC[C@@H]1O[C@@H]2C[C@@H]3[C@H]4CCC5=CC(=O)C=C[C@@]5(C)[C@H]4[C@H](O)C[C@@]3(C)[C@@]2(C(=O)CO)O1	4.8µM	11µM	x	x	x	x
O=CC(Br)P(=O)(N1CCOCC1)N1CCOCC1 (stereo unspecified)	n	n	n	n	n	56µM
SMILES	Pf growth 96h	Pf growth 48h	HCV inhibitor	AmpC inh no detg	AMA1 RON2 block	AmpC detergent
O=C(NCCc1ccc(Cl)cc1)c1nnc(Cc2ccc(F)cc2)o1	x	x	x	x	x	n
CCn1c(C)c(C)c2cc(C(=O)NCC(C)c3ccccc3)ccc21 (stereo unspecified)	x	x	x	x	x	n
COc1coc(C(O)CN)cc1=O (stereo unspecified)	n	n	n	n	n	u
Cc1ccc(C)c(-c2nc(Cn3c(=O)cc(-c4ccccc4)c4c(C)nn(C)c43)c(C)o2)c1	x	x	x	x	x	n
Cc1ccc(-n2nnnc2SCC(=O)Nc2ccccc2-c2ccccc2)cc1C	4.7µM	n	u	n	n	u
Cc1cc(NC(=O)CSc2nnc(-c3ccc(O)cc3)o2)no1	u	6.6µM	n	n	n	n
Cc1cccc(OCC(=O)Nc2nnc(-c3ccco3)s2)c1	5.2µM	n	n	n	n	u
CCOC(=O)c1c(C)c(-c2ccccc2)n(CC(=O)Nc2cc(C)cc(C)c2)c1C	x	x	x	x	x	n
COc1ccc(C2NC(=O)N(C)C3=C2C(=O)N(c2ccccc2)C3)cc1 (stereo unspecified)	x	x	x	x	x	n
CCOC(=O)c1c(-c2ccccc2)csc1NC(=O)CSc1nnnn1C	x	4.7µM	7.1µM	n	n	u
CCOC(=O)CN(C(=O)CSc1nnc2c(n1)[nH]c1c(C)cc(C)cc12)c1ccccc1	u	x	x	n	x	u
C=CCCC(=O)N1CCC(n2nccc2NC(=O)c2ccc(OC)cc2)CC1	12µM	n	n	n	n	n
CC(Sc1nnnn1-c1ccccc1)C(=O)Nc1ccccc1-c1ccccc1 (stereo unspecified)	2.9µM	u	n	n	n	n
CCOC(=O)c1c(-c2ccccc2)csc1NC(=O)CSc1nncs1	u	9.3µM	u	n	n	n
CCOc1ccc(S(=O)(=O)Nc2cnc3ccccc3c2)cc1	n	n	1.8µM	n	n	n
Cc1ccc(CCNC(=O)c2cc3ccccn3n2)cc1	x	x	x	x	x	n
CN(C)NC1=CC(=[N+]2CCCC2)CC(C)(C)C1	u	u	n	n	n	n
CCOC(=O)C1=C(C)OC(=Cc2ccccc2)C1=O	x	x	x	x	n	x
COC(=O)c1c(-c2ccc(SC)cc2)sc2ccc(OC)cc12	x	x	n[8.37 µM]	n	n	x
Cc1oc2c(CN3CCCC3)c(O)ccc2c(=O)c1-c1ccc(Br)cc1	u	9.3µM	n	n	n	n
COCCCNC(=O)c1cc2n(n1)CCCN(Cc1ccc(C)cc1)C2=O	x	x	x	x	x	n
COC(=O)c1cn(CCOc2ccc(C)cc2)c2ccccc12	u	x	u	n	n	n
C=CCc1cccc(CNc2nc3ccccc3n2CCC)c1O	x	12µM	u	n	n	u
COC(=O)C1=C(c2ccccc2OCc2ccccc2)C[C@@H]2CC[C@H]1N2C(=O)NCCN1CCOCC1	4.7µM	u	n	n	n	n
CC(C)c1nc(N2CCN(C(=O)c3ccccc3)CC2)c(C#N)c2c1COC(C)(C)C2	n	10µM	u	n	n	n
